Screen size: about 86,000 compounds; about 920 (1.1%) were called active. The sample holds actives, similar compounds and a random draw of the others, so the mix is not that of the screen. Unmarked numbers belong to inactive results.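 Rule for the calls: active = viability at or below 30%; inactive = viability above 30%.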

This experiment in a line: inhibitors of HUVEC proliferation, primary screen, cell-based, 384-well (AID 648).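 Note: 100% = median luminescence of DMSO-only cell control wells on each plate.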 The note with it: CellTiter-Glo luminescence, 72 h, active compounds read low, screened at 10 µM (by protocol).
Broadly, the viability is a read-out of living cells in per cent, often relative to untreated cells. Take `Cc1ccc(/C=N/NC(=O)C2=NNC(c3ccccc3)(c3ccccc3)C2)c(O)c1`: the viability is 25.4% (active).
With `c1ccc2c(c1)C(=NC1CCCCC1)NC2=NC1CCCCC1`, the viability is 26.7% (active).
Take `O=C(O)[C@@H]1CCCN1c1ncnc2sc3c(c12)CCC3`: the viability was 99%.
Next, `COc1cccc2c1OCC1COc3c(c(=O)n(C)c(=O)n3C)C21` (stereo not drawn): 104%; `C=CCn1c(N)c(S(=O)(=O)c2cccs2)c2nc3ccccc3nc21`: 107%; `O=C(O)CCN=C1CCc2ccccc2N1`: 95.7%.
Regarding `O=C1CSC2=NCN(c3ccccc3)CN12`, the viability was 93.5%.
For the molecule `COc1ccc(Cl)cc1C(=O)NCC#N`, the viability was 91.6%.
Next, `CCCOc1ccc(N2C(=O)CC(N(CCc3ccc(S(N)(=O)=O)cc3)C(C)=O)C2=O)cc1` (stereo not drawn): 98%; `CCOc1ccc(S(=O)(=O)N2CCCCCC2)c2ccccc12`: 102%; `COc1cc(/C=C(\C#N)c2nc3c(s2)CC(C)CC3)ccc1O` (stereo not drawn): 83.7%.
Next, `Cc1ccccc1N1CCN(CCCOc2ccc3c(C)cc(=O)oc3c2)CC1`: 25.2% (active); `CCOC(=O)c1nnn(-c2nonc2-n2cccc2)c1CN1CCC(C(=O)OCC)CC1`: 92.5%; `CCn1nnnc1SCC(=O)c1ccc(C)cc1C`: 92.1%.
With `OCCNc1nc2ccccc2n1-c1ncnc2sc3c(c12)CCC3` the figure was 4.2% (active); with `CCCCOC(=O)Cn1c(=N)n(CCN(CC)CC)c2ccccc21`, 104%.
As to `Cc1cc(-n2nc(C)cc2C)n2nc(C)c(-c3ccccc3)c2n1`, the viability is 106%.
With `N#CCSc1nc2c(c(=O)n1Cc1ccccc1)C1(CCCC1)Cc1ccccc1-2`, the viability was 101%.
Next, `Cc1[nH][nH]c(=O)c1N=Nc1ccccc1`: 109%; `COc1ccccc1N1CCN(Cc2nnnn2CCc2ccccc2)CC1`: 100%.
Next, `O=C(Nc1ccc2oc(-c3ccc4ccccc4c3)nc2c1)c1cccs1`: 22% (active).
With `Brc1ccc(-c2nnc(-c3ccccc3)o2)o1`, the viability is 90.9%.
With `COc1ccccc1-c1nc(C#N)c(N2CCC(C(N)=O)CC2)o1` the figure was 95.4%; with `CCSc1nnc(NC(=O)Cc2ccccc2OC)s1`, 93.5%.
Next, `Cc1ccc(CN2CCN(/N=C/c3ccco3)CC2)c(C)c1`: 104%; `CC(C)(C)C1CCc2c(sc3nc(SCC(N)=O)nc(N)c23)C1` (stereo not drawn): 48.8%.
With `COC(=O)c1ccc(CSc2nnc(NC(C)C)s2)cc1` the figure was 96.9%; with `Cc1cc(Br)ccc1NC(=O)C1CCCO1` (stereo not drawn), 90.3%.
Consider `O=C(COc1ccc(S(=O)(=O)NCc2ccccc2)cc1)N1CCOCC1`, for which the viability was 98.2%.
Turning to `Cc1ccc(C(CC(=O)O)Nc2nc(N3CCCCC3)nc(N3CCCCC3)n2)cc1` (stereo not drawn), the viability was 99.9%.
Next, `O=C(NCCN1CCOCC1)c1c(F)c(F)c(F)c(F)c1F`: 94.7%; `COC(=O)c1ccccc1Oc1c(F)c(F)nc(N2CCOCC2)c1F`: 95.4%.
Next, `CCn1nc(C)c(NC(=O)/C=C/c2ccc(OC)c(COc3ccc(Br)cc3)c2)c1C`: 10.6% (active).
Next, `O=C(C(NS(=O)(=O)c1cccc2nsnc12)c1ccccc1)N1CCN(c2ccccc2)CC1` (stereo not drawn): 101%.
In the case of `Cc1nc(SCC(=O)Nc2cc(C)on2)c2c3c(sc2n1)CCCC3`, the viability was 75.7%.
In the case of `Nc1c(C(=O)NCc2ccccc2)sc2nc3c(cc12)C(=O)CCC3`, the viability was 84.8%.
With `CC(C)(C)c1cc(=O)n2c(nc3ccccc32)[nH]1` the figure was 103%; with `O=C(NCc1ccccc1)C1CCCN(S(=O)(=O)c2cccs2)C1` (stereo not drawn), 93%; with `Cc1cc(C)n(-c2nc(SCC(=O)N3CCCC3)c3c4c(sc3n2)CCCC4)n1`, 16.2% (active).
On to `Cc1ccc(-c2csc(SCC(=O)Nc3cc(C)on3)n2)cc1`, for which the viability was 100%.
For `Cc1ccc(C)c(NC2=NCC(=O)N2c2ccc3c(c2)OCCO3)c1`, the viability was 103%.
As for `OC(COc1ccccc1)Cn1cc(Br)cn1` (stereo not drawn), the viability is 99.8%.
Next, `O=C(CCN1c2ccccc2Sc2ccccc21)Nc1ccccc1`: 84.5%.
As for `CCOC(=O)c1cnc(SCc2nc(N)nc(Nc3ccc(OC)cc3)n2)nc1N`, the viability is 111%.
For the molecule `CC(=O)c1cccc(NC(=O)Nc2ccc(C)cc2)c1`, the viability is 90%.
With `C1=C(CCNc2ncnc3c2cnn3-c2ccccc2)CCCC1`, the viability is 94.9%.
Regarding `Cc1ccc(OCC(=O)N/N=C\c2ccco2)c(C)c1`, the viability was 93%.
Next, `CCC1(C)Cc2c(sc3nc4n(c(=O)c23)CCCS4)CO1` (stereo not drawn): 101%; `COCc1[nH][nH]c(=O)c1C=Nc1ccc(F)cc1F`: 86.9%.
As for `COc1ccc(-n2c(SCC(=O)Nc3sc4c(c3C#N)CCCC4)nnc2-c2ccc(O)cc2)cc1`, the viability is 3.66% (active).
Next, `CCCn1c(=O)c2ccccc2n2c(SCC(=O)/C(C#N)=C(\C)N)nnc12`: 83.6%; `Cc1cccc(NC(=O)N(Cc2cc3cc(C)cc(C)c3[nH]c2=O)CC2COCCO2)c1` (stereo not drawn): 77.6%; `COc1ccc(CC(=O)Nc2ccc(-c3nnc(-c4ccc(C)cc4)o3)cc2)cc1`: 61.7%.
In the case of `CCSc1nc(-c2ccc(OC)cc2)cc(-c2ccc(OC)cc2)c1C#N`, the viability was 100%.
As for `CCC1(CC)Cc2ccccc2-c2nc3ccccc3c(=O)n21`, the viability was 102%.
Regarding `Cc1nnc(SC(C)C(=O)Nc2ccc(S(=O)(=O)NC3CCCCC3)cc2)s1` (stereo not drawn), the viability was 104%.
Next, `CCCc1nc(NCc2ccc3c(c2)OCO3)c2nnn(Cc3ccccc3Cl)c2n1`: 73.6%.
With `CC(C)n1c(C(O)c2ccccc2)nc2ccccc21` (stereo not drawn) the figure was 99.3%; with `O=C(CSCc1c(F)cccc1Cl)NCC1CCCO1` (stereo not drawn), 101%; with `Cn1c(N)c(C(=O)COC(=O)C23CC4CC(CC(C4)C2)C3)c(=O)n(C)c1=O`, 99.2%.
`Cc1[nH]n(-c2cccc(Cl)c2)c(=O)c1-c1ccc(Cl)cc1`: the viability is 63.2%.
As for `COc1ccc(Nc2ncc(C(=O)N3CCN(c4ccccc4OC)CC3)c3ccccc23)cc1`, the viability is 62.2%.
In the case of `O=C(NCCC1=CCCCC1)C1CCN(Cc2cnn(-c3ccccc3)c2-n2cccc2)CC1`, the viability was 28.4% (active).
`COc1cccc(NC(=O)CN(C)S(=O)(=O)c2ccc(C)cc2)c1`: the viability was 97.5%.
With `COc1ccc(N(CC(=O)NC2CCCCC2)S(=O)(=O)c2c(C)[nH]c(=O)[nH]c2=O)cc1` the figure was 96.7%; with `COc1ccc(-c2cc3nc(C)c(CCC(=O)NC(C)CCc4ccco4)c(C)n3n2)c(OC)c1` (stereo not drawn), 88.3%.
Next, `COc1ccc(NC(=O)/C(Cl)=C(/Cl)S(=O)Cc2ccc(C)cc2)cn1` (stereo not drawn): 1.52% (active); `CCOC(=O)c1ccc(N2C(=O)CC(N(C)Cc3ccccc3)C2=O)cc1` (stereo not drawn): 92.5%.
With `CC(C)(O)C(=O)NN(C(=O)c1ccccc1)c1cccc(Br)c1` the figure was 109%.
Take `Cc1ccc(O/C=C2\OC(=O)c3ccccc32)cc1`: the viability is 98.2%.
In the case of `CCc1nnc(NC(=O)CSc2nc3ccccc3c(=O)n2CCCOC)s1`, the viability was 90.7%.
Next, `CCC1(C)Cc2c(sc3nc(SC)nc(N)c23)CO1` (stereo not drawn): 93.2%.
With `CCN(CC)C(=O)CSc1nnc(-c2cccc(OC)c2)o1` the figure was 104%; with `OCCCN1c2ccccc2Nc2nnc(-c3ccccc3)cc21`, 69.2%; with `CN1CCN(CC(=O)Nc2sc3c(c2C#N)CCC(C(C)(C)C)C3)CC1` (stereo not drawn), 2.13% (active).
With `COC(=O)C1C(=O)NCC1c1ccc(OC)cc1` (stereo not drawn) the figure was 93.7%; with `CC(Nc1nc(N2CCCC2)nc2ccccc12)c1ccccc1` (stereo not drawn), 4.14% (active); with `C=C(C)COc1ccc(-c2n[nH]c(C)c2-c2ccccc2)c(O)c1`, 54%.
Consider `CCC1(C)Cc2c(sc3[nH]c(=S)n(Cc4ccccc4)c(=O)c23)CO1` (stereo not drawn), for which the viability is 7% (active).
Turning to `Cc1cccc(Nc2ccccc2C(=O)NCc2ccco2)c1C`, the viability was 63.9%.
Next, `O=C(c1cccc(C(=O)N2CCN(c3ccc(F)cc3)CC2)c1)N1CCN(c2ccc(F)cc2)CC1`: 92.2%.
Regarding `C=CCn1c(SCC(=O)/C(C#N)=C(\C)N)nc2sc(C)c(C)c2c1=O`, the viability was 28% (active).
Regarding `Cc1cccc(N2C(=O)c3cccnc3C2=O)c1`, the viability is 95.8%.
Next, `CCOC(=O)c1sc(NC(=O)CSc2nc(C)cc(C(F)(F)F)n2)c(C#N)c1C`: 88.5%.
With `CCc1cc(=O)oc2cc(OCC(=O)N3CCCc4ccccc43)ccc12`, the viability is 80.5%.
With `OC(COc1ccc2c(c1)CCC2)CN1CCN(c2cccc(Cl)c2)CC1` (stereo not drawn) the figure was 83.9%; with `CCn1c(CNC(=O)c2ccccc2)nnc1SCC(=O)N1CCN(c2ccccc2)CC1`, 98.7%; with `Cc1nc2nc(COc3ccccc3)[nH]n2c(=O)c1C`, 88.1%.
With `CCN(CC)C(=O)CC1(c2ccccc2OC)CCOC(C(C)C)C1` (stereo not drawn) the figure was 103%; with `COc1ccccc1-n1nnnc1S(=O)(=O)Cc1ccc(Cl)cc1`, 11.8% (active).
In the case of `Cc1cccc2nc(CSc3nc4[nH]ncc4c(=O)n3-c3cccc(Cl)c3)cc(=O)n12`, the viability was 76.9%.
`Cc1nc(NC(=O)CN(C)S(=O)(=O)c2ccc(Cl)cc2)sc1C`: the viability was 101%.
With `FC(F)(F)c1nnc2ccc(N3CCN(c4ccccc4)CC3)nn12` the figure was 85.4%; with `CCCC1(C(=O)OCC)NC(c2ccc(N(C)C)cc2)C2C(=O)N(c3ccc4c(c3)OCCO4)C(=O)C21` (stereo not drawn), 104%.
In the case of `O=C1c2ccccc2C(=O)N1CCCc1nc(-c2ccccc2)no1`, the viability was 111%.
On to `COc1ccc(-c2n[nH]c(C)c2-c2ccc(OC)c(OC)c2)c(O)c1`, for which the viability was 48.7%.
With `Cc1c(C=O)c2ccccn2c1C(=O)c1ccncc1` the figure was 97%.
With `COc1ccc(CCNC(=O)CN(c2ccccc2)S(C)(=O)=O)cc1OC` the figure was 94.6%.

Values taken from PubChem BioAssay AID648 (SRMLSC, 2007).
